Only some compounds are listed: those with a hit (about 10% of all), similar ones and a draw of the others.
MCF10A rerep – inducers of DNA re-replication in MCF 10A breast cells. MCF 10A DNA re-replication, Hoechst nuclear intensity, 48 h. Potency, µM (titrated, usually from 46.1 µM), most hits filed as activators. actives 2.9% (n = 350,000); note: nearly all actives have a fitted effect of over 50% in size
ELG1 repair inh – ELG1-dependent DNA repair inhibition. HEK293T ELG1-luciferase reporter, luminescence, 16 h; DNA damage induced by 5-fluorouridine. Potency, µM (titrated, usually from 46.1 µM), usual class: inhibitors. actives 2.3% (n = 330,000); note: nearly all actives have a fitted effect of over 55% in size
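5-Fluorouridine DNA damage + compound/DMSO, 2,000 cells/well, 16 h, 37 °C/5% CO2. ONE-Glo, 30 min RT, luminescence. Readout = decrease in reporter signal.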
SW480 rerep – DNA re-replication induction in SW480 cells | SW480 DNA re-replication, Hoechst DNA content imaging, 48 h | Potency, µM (top dose mostly 46.1 µM), actives largely listed as activators | actives 1.8% (n = 340,000) | AID 624297; note: nearly all actives have a fitted effect of over 55% in size
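Quantitative HTS format with DMSO vehicle controls; 48 hr drug incubation at 37 C, then 40 min Hoechst staining and scanning imager measurement at 405 nm excitation.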
Gal4-VP16 FLuc – Gal4-VP16 reporter inhibition counter-screen | actives 3.5% (n = 310,000) | Potency, µM (highest dose often 53.6 µM), most hits filed as inhibitors | AID 2546 | Drosophila S2 Gal4-VP16 UAS-luciferase, luminescence, 20 h;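 note: Gal4-VP16 expression switched on by copper sulfate through the metallothionein promoter; nearly all actives have a fitted effect of over 50% in size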
RORg inh – blocks mouse ROR gamma transcriptional activity | P51450 | actives 5.4% (n = 310,000) | Drosophila S2 Gal4-RORgamma UAS-luciferase reporter, 20 h | Potency, µM (series often up to 53.6 µM), actives largely listed as inhibitors; note: nearly all actives have a fitted effect of over 60% in size
Target sequence (P51450 whole entry, looked up, the tested form may be a part): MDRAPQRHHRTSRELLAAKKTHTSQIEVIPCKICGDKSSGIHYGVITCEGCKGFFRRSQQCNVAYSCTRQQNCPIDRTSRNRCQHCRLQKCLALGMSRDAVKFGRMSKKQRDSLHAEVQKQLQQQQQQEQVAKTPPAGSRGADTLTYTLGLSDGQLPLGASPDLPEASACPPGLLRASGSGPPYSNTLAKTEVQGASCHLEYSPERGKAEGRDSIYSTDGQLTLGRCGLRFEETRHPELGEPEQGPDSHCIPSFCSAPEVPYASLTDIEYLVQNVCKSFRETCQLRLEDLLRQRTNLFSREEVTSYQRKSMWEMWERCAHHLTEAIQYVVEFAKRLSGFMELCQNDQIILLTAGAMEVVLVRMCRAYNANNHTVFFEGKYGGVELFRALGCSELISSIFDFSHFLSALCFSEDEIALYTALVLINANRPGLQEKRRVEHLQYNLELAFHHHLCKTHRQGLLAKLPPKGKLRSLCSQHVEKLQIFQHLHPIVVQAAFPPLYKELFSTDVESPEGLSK
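Drosophila S2 cells stably expressing Gal4-DBD/mouse RORγ fusion under metallothionein promoter plus UAS-luciferase; compound 1 h, then 700 uM CuSO4 induction for 20 h at ambient temperature; inhibition read as reduced luminescence.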
Each line names hits and unclear results; the compound was inactive in the other large screens. Calls come from the whole dose curve; as a rule, active = well fitted curve in the direction sought with a large enough effect; inconclusive = small, poorly fitted or top-dose-only effect, or another doubt; inactive = no such curve, though single readings can be large; an effect the other way counts as inactive or inconclusive.

COc1ccc(N(CC(=O)NCCSc2ccccc2)S(=O)(=O)c2ccccc2)c(OC)c1	MCF10A rerep inconclusive, ELG1 repair inh 21µM, SW480 rerep inconclusive (no result: Gal4-VP16 FLuc, RORg inh)
COc1cccc(-c2csc(N3CCN(C(=S)NCC(C)C)CC3)n2)c1	MCF10A rerep inconclusive, ELG1 repair inh inconclusive, RORg inh inconclusive
Cn1nnc(NC(=O)c2ccccc2)n1	RORg inh inconclusive
CCOc1ccc(CNC(=S)N/N=C/c2ccc(OC)c(OC)c2)cc1	ELG1 repair inh inconclusive, Gal4-VP16 FLuc 10µM, RORg inh 11µM
COc1ccc(C2=NN(C(=O)c3cccs3)C(c3ccccc3O)C2)cc1 (stereo not given)	MCF10A rerep 21µM, ELG1 repair inh inconclusive, RORg inh inconclusive
COc1ccc(C(=O)Nc2ccc(N3CCCC3)cc2)cc1	ELG1 repair inh inconclusive, RORg inh inconclusive
Cc1ccc(S(=O)(=O)CCNC(=O)Cc2ccccc2)cc1	none
Cc1ccc(-c2c[n+](Cc3ccc(Cl)c(Cl)c3)c3n2CCC3)cc1	MCF10A rerep inconclusive, ELG1 repair inh 21µM, Gal4-VP16 FLuc inconclusive, RORg inh inconclusive
CC(C(=O)Nc1cc([N+](=O)[O-])ccc1Cl)N1CCN(c2ccc(O)cc2)CC1 (stereo not given)	none
COc1ccc2c(c1)OC(C)(C)C(c1ccccc1)C2c1ccc(OCCN2CCCC2)cc1 (stereo not given)	MCF10A rerep inconclusive, SW480 rerep inconclusive (no result: ELG1 repair inh)
Cc1nn(C)c(Cl)c1NC(=O)OCc1ccc(F)cc1	ELG1 repair inh inconclusive, Gal4-VP16 FLuc 1.78µM, RORg inh inconclusive
CC(=O)Nc1ccn(C2CC3OCC(NC(=O)C4CCCN4C(=O)OC(C)(C)C)C3O2)c(=O)n1 (stereo not given)	none (no result: MCF10A rerep, ELG1 repair inh, SW480 rerep)
O=C(Oc1ccc(Cl)c2cccnc12)c1cccnc1	MCF10A rerep inconclusive, SW480 rerep inconclusive, Gal4-VP16 FLuc 1µM, RORg inh 0.89µM
COc1cccc(OC)c1C(=O)Nc1ccc(C)cc1C(=O)c1ccccc1	ELG1 repair inh 16.4µM
Cc1[nH]n(-c2ccccc2)c(=O)c1/C=N/N1CCOCC1	none
Cc1ccc(C)n1-n1c(C)nc2sc(-c3ccccc3)cc2c1=O	ELG1 repair inh inconclusive (no result: Gal4-VP16 FLuc)
Cc1nn(-c2ccccc2)c(C)c1/C=N/NC(=O)CSc1nc2ccccc2c(=O)n1-c1ccc(Br)cc1	MCF10A rerep 13µM, Gal4-VP16 FLuc inconclusive, RORg inh inconclusive
CCOc1cc(Br)c(C=O)cc1OCC	MCF10A rerep inconclusive, SW480 rerep 13µM
Nc1c(Cl)ncnc1N/N=C/c1cccc(O)c1	ELG1 repair inh inconclusive
Cc1nc2ccc(S(=O)(=O)NCC(=O)NC(C)c3ccccc3)cc2s1 (stereo not given)	MCF10A rerep 0.65µM
NC(=O)c1ccc(NC(=O)COC(=O)C2CC(=O)N(Cc3ccccc3)C2)cc1 (stereo not given)	none
CCNc1nc(NC(C)C)nc(NC(C)(C)C)n1	MCF10A rerep inconclusive
COc1cc(/C=C/C(=O)c2cccc([N+](=O)[O-])c2)cc(OC)c1OC	MCF10A rerep inconclusive, ELG1 repair inh inconclusive, SW480 rerep inconclusive, Gal4-VP16 FLuc inconclusive, RORg inh 15.8µM
CCOC(=O)C1CCCN(C(=O)c2cc3c(-c4cccc(OC)c4)nn(C)c3s2)C1 (stereo not given)	MCF10A rerep 6.5µM, ELG1 repair inh 12µM, SW480 rerep inconclusive (no result: Gal4-VP16 FLuc)
CCOc1ccc(-n2c(-c3ccco3)n[nH]c2=S)cc1	Gal4-VP16 FLuc inconclusive, RORg inh 2.8µM
Cc1ccc(COC(=O)NCc2cccnc2)cc1	none
c1ccc2[nH]c(CSc3nc4ccccc4s3)nc2c1	Gal4-VP16 FLuc inconclusive, RORg inh 20µM
CCOC(=O)c1sc(NC(=O)CSC(=S)N2CCOCC2)nc1C	none
O=C(CCSc1ccc(Cl)cc1)N1CCN(c2ccc(O)cc2)CC1	MCF10A rerep inconclusive, ELG1 repair inh 8.2µM, SW480 rerep inconclusive
FC1(F)C(F)(F)C(F)(F)C2(F)C(F)(F)C(F)(F)C(F)(F)C(F)(F)C2(F)C1(F)F (stereo not given)	none (no result: ELG1 repair inh)
CCC(=O)Nc1cccc(NC(=S)NC(=O)c2ccc(Cl)cc2Cl)c1	ELG1 repair inh inconclusive, Gal4-VP16 FLuc inconclusive, RORg inh inconclusive
